Test results as given in PubChem BioAssay (NCI).
Compounds without any hit were thinned out: in the full panel of roughly 79,000, 15% have a hit. Rule as the data show it: active = growth inhibition above about 70%; inactive = the rest.

How the values were obtained:
[1] = NCI Yeast Anticancer Drug Screen. Data for the rad50 strain (AID 155);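 also: 0% = growth of vehicle-only cultures of the same strain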; settings: S. cerevisiae rad50 strain growth inhibition; at 50.0 µM; hits give high values
Outline: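 Compounds were tested on a yeast strain with an engineered DNA damage repair alteration; the reported value is growth inhibition normalised to vehicle treatment.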

[2] = NCI Yeast Anticancer Drug Screen. Data for the mec2-1 strain (AID 157); settings: S. cerevisiae mec2-1 strain, at 50.0 µM, hits give high values
Outline: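 Each compound was tested on mec2-1 yeast, a strain altered in DNA damage repair or cell cycle control. Growth inhibition is reported relative to vehicle.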

[3] = NCI Yeast Anticancer Drug Screen. Data for the sgs1 mgt1 strain (AID 161);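 also: 0% = growth of cultures given vehicle only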; settings: S. cerevisiae sgs1 mgt1 strain, at 50.0 µM, hits give high values
Outline: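 Test agents were incubated with a DNA-repair-mutant yeast strain. Growth was then read and compared against vehicle-treated controls.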

[4] = NCI Yeast Anticancer Drug Screen. Data for the cln2 rad14 strain (AID 165);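 also: 0% = growth equal to vehicle treated cultures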; settings: S. cerevisiae cln2 rad14 strain, at 50.0 µM, hits give high values
Outline: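 Test compounds were added to cln2 rad14 yeast cultures; inhibition of growth was then determined by comparison with vehicle treatment.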

[5] = NCI Yeast Anticancer Drug Screen. Data for the bub3 strain (AID 167); settings: S. cerevisiae bub3 mutant strain, at 50.0 µM, hits give high values
Outline: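 Growth of a checkpoint-deficient yeast mutant is measured after compound exposure. Values represent inhibition relative to vehicle.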

[6] = NCI Yeast Anticancer Drug Screen. Data for the mlh1 rad18 strain (AID 175); settings: S. cerevisiae mlh1 rad18 strain growth inhibition; at 50.0 µM; hits give high values
Outline: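 Inhibition values reflect reduced growth of mutant yeast versus vehicle-treated controls following compound exposure; the mutations affect DNA damage repair.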

Measured: growth inhibition

Cc1cc(-c2ccccc2)c(C#N)c(=O)[nH]1
inactive: [1] -4.5% | [2] 12.2% | [3] -10.8% | [4] -14.8% | [5] 3.65% | [6] -7.35%

Cc1nc([N+](=O)[O-])cn1CC(=N)N
inactive: [1] -23% | [2] -28.8% | [3] -16.1% | [4] -5.15% | [5] -25.6% | [6] -38.7%

CCOC1OCCCC1C(OCC)C(C)C (stereo unspecified)
inactive: [1] 39% | [2] 14.7% | [3] 19.4% | [4] 9.35% | [5] -0.7% | [6] 12.4%

Cc1ccc(S(=O)(=O)OC2CCCCCC2c2ccccc2)cc1 (stereo unspecified)
inactive: [1] 7.85% | [2] -5.1% | [3] 0.05% | [4] -42.5% | [5] -2.75% | [6] -3.55%

CN(C)CC1CCC/C1=N/OC(=O)c1ccccc1 (stereo unspecified)
inactive: [1] 6.85% | [2] -6.7% | [3] -20% | [4] -17.9% | [5] -6.4% | [6] 16.9%

COC(=O)/C(C#N)=C(C)/C=C/c1ccc(OC)cc1
inactive: [1] 22.6% | [2] 14% | [3] 8% | [4] -15.6% | [5] 18.6% | [6] 22.2%

COc1ccc(C=C(c2ccc(OCc3ccccc3)cc2)c2ccc(OCc3ccccc3)cc2)cc1
inactive: [1] 13.2% | [2] -7.7% | [3] 6.55% | [4] 7.5% | [5] -28.1% | [6] -28.1%

COc1cccc2c1C(=N)c1c(O)c3c(c(O)c1C2=O)C[C@@](O)(C(C)=O)C[C@@H]3OC1CC(N)C(O)C(C)O1 (stereo partly specified)
inactive: [1] 42.5% | [2] -26.1% | [3] -11.7% | [4] 34.2% | [5] -4.35% | [6] 13.9%

Cc1cccc(C)c1NC(=O)OC(C)C
inactive: [1] 4.8% | [2] 5.65% | [3] -28.3% | [4] -32.5% | [5] 11.8% | [6] -12.7%

CSC1=Nc2cc3c(cc2C(=O)N2C[C@H](O)CC12)OCO3 (stereo partly specified)
inactive: [1] -20.9% | [2] -25.5% | [3] -10.9% | [4] -34.2% | [5] -10.8% | [6] -6.3%

CCCCn1c(N)n[nH]c1=S
inactive: [1] 20.5% | [2] 8.55% | [3] 1.55% | [4] -52.5% | [5] -7.25% | [6] -5.9%

Nc1ccn([C@@H]2C=C(CO)[C@@H](O)[C@H]2O)c(=O)n1
inactive: [1] -16.1% | [2] -20.6% | [3] -22.5% | [4] -13.3% | [5] -10.4% | [6] -21.9%

O=C(O)CSc1cc(Br)c(Br)cc1C(=O)O
inactive: [1] 6.05% | [2] -11.3% | [3] -0.85% | [4] 9.5% | [5] 9.8% | [6] -15.9%

NC12CC3CC(C1)CC(C(=O)O)(C3)C2
inactive: [1] 1.65% | [2] 3.05% | [3] -2.75% | [4] 3.45% | [5] 6.7% | [6] -7.1%

CC(=O)/C=C(/C=N/O)c1ccccc1
inactive: [1] 10.7% | [2] -27.1% | [3] 14.2% | [4] 7.75% | [5] 10.1% | [6] -55.8%

Oc1ccc(-c2ccc(Br)cc2)cc1
inactive: [1] -25.1% | [2] -6% | [3] -14.4% | [4] -2% | [5] -31.8% | [6] -14.8%

CN(C)CCCN1CC2C3CCCCC3=C3CCCCC3C2C1 (stereo unspecified)
inactive: [1] -15.4% | [2] 0.6% | [3] -24.1% | [4] -16.9% | [5] 1.85% | [6] -16.9%

NC(=O)C(=O)C1CCC2=C(Sc3ccccc3N2)C1=O (stereo unspecified)
inactive: [1] 39.5% | [2] -5.4% | [3] -6.35% | [4] 30.1% | [5] 34% | [6] 4.5%

CC1(C)OC2OC(C(O)COC(=O)c3ccccc3)C(Cl)C2O1 (stereo unspecified)
inactive: [1] 26.6% | [2] 8.35% | [3] -1.6% | [4] -5.5% | [5] 14.2% | [6] 39.3%

O=[N+]([O-])c1ccc(N=Nc2ccc(N(CCO)CCO)cc2)cc1
inactive: [1] -5.7% | [2] -8.35% | [3] 24% | [4] 1.25% | [5] 20.2% | [6] 6.1%

COC(=O)C(c1ccccc1)S(=O)(=O)c1ccccc1 (stereo unspecified)
inactive: [1] -2.75% | [2] -13.3% | [3] 3.6% | [4] -2.75% | [5] -21.4% | [6] -5.5%

Nc1c(C(=O)Nc2ccc(S(N)(=O)=O)cc2)[n+]([O-])c2ccccc2[n+]1[O-]
inactive: [1] -7.9% | [2] -9.8% | [3] 0.5% | [4] 1% | [5] -9.95% | [6] -6.45%

C1CCc2nc3c(nc2C1)CCCC3
inactive: [1] 9.75% | [2] 1.6% | [3] 1.7% | [4] -9.65% | [5] -0.5% | [6] 7%

CCOC(=O)/C=C\n1c(=O)cc(C)c2ccccc21
inactive: [1] 8.85% | [2] 23.7% | [3] 7.45% | [4] 18.4% | [5] -2.75% | [6] -1.15%

Cc1cnc(Sc2ncccc2[N+](=O)[O-])nc1
inactive: [1] 33% | [2] 5.75% | [3] 22.8% | [4] 25.6% | [5] -3.1% | [6] 6.7%

CCn1c2ccc(C=O)cc2c2cc([N+](=O)[O-])ccc21
inactive: [1] 6.25% | [2] -2.1% | [3] 7.2% | [4] -0.05% | [5] -4.7% | [6] 15.1%

O=C1Nc2ccccc2C1(N1CCCCC1)N1CCCCC1
inactive: [1] 35.9% | [2] 21.9% | [3] 18.5% | [4] 7.9% | [5] 33.6% | [6] 26.6%

Cc1cc(OC(=O)c2ccc(N)cc2)ccc1C1=NCC(C)S1 (stereo unspecified)
inactive: [1] 39% | [2] 20% | [3] 38% | [4] -3.05% | [5] 8.3% | [6] 0.1%

OCC1OC(Nc2ccc(F)cc2)C(O)C1O (stereo unspecified)
inactive: [1] 2.95% | [2] -10.4% | [3] -1.3% | [4] 30.1% | [5] -13.2% | [6] 26.2%

CC(C)(CCCOc1ccccc1)/C(=N/O)c1ccccc1
inactive: [1] 14.1% | [2] 5.6% | [3] -14.9% | [4] 21.6% | [5] 11.6% | [6] -14.5%

O=c1nc(NC2CC2)ccn1C1OC(CO)C(O)C1O (stereo unspecified)
inactive: [1] -3.75% | [2] -4.25% | [3] -1% | [4] -0.25% | [5] 4.35% | [6] -20.9%

O=C(c1cccc(C(=O)N(c2ccccc2)C2CCCCC2)c1)N(c1ccccc1)C1CCCCC1
inactive: [1] -2.65% | [2] -6.35% | [3] -1.55% | [4] -6.65% | [5] -1.3% | [6] -27.9%

O=c1c(Br)c(-c2ccccc2)[nH]c2ccccc12
inactive: [1] 2.95% | [2] -12.8% | [3] -32.5% | [4] 0.9% | [5] -5.7% | [6] 7.7%

CCCc1c[nH]c(-c2ccc(-c3cc(CCC)c(C=O)[nH]3)s2)c1
inactive: [1] -44.8% | [2] -22.8% | [3] -35.9% | [4] -2.8% | [5] -28.9% | [6] -56.7%

O.O.O=c1cc(Cl)[nH]c(=O)[nH]1.[NH2-].[NH2-].[Pt+4]
inactive: [1] -21.9% | [2] -18.1% | [3] -2.4% | [4] -47.6% | [5] 2.65% | [6] 35.7%

O=C(N/C=C\NC(=O)Nc1cccc(Cl)c1)Nc1cccc(Cl)c1
inactive: [1] 40.8% | [2] 16.1% | [3] 15.8% | [4] 15.8% | [5] -1.95% | [6] 18.8%
